An excerpt weighted towards active compounds, which were near 7.3% of everything screened.
HCMV inh – qHTS Assay for inhibitors of the human cytomegalovirus (HCMV) | activity change, negative = inhibition, % at 57.5 µM | 410,000 tested, 4.5% active | HFF cells, HCMV-luciferase reporter, 72 h; stronger effect = lower value; in the data active means activity change below about -60%; inconclusive means no clear call, values can overlap the other calls; inactive means above about -39%
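HFF cells seeded 16 h at 37C, treated with compounds, infected with luciferase-reporter HCMV at MOI 1 PFU/cell; luciferase read at 72 h post infection, normalized to buffer-only and Salinomycin controls.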
HCV inh – qHTS Assay for Inhibitors of Hepatitis C Virus (HCV). AID 651820, 2012. 340,000 tested, 3.4% active. Potency, µM (doses to about 41.8 µM), for inactives: top-dose activity change, negative = inhibition, actives largely listed as inhibitors. Huh7.5.1 HCVcc-Cre infection, luciferase reporter, 44 h; further: potency means the concentration at half of the fitted maximal effect
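Infectious HCVcc-Cre (~0.5 moi) was added to cells just after compound, with cells seeded 4 h earlier at 1,000 per well. Luciferase activity after 44 h culture reported infection; substrate was incubated 15 min at room temperature before reading.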
AmpC inh detg – qHTS Inhibitors of AmpC Beta-Lactamase (assay with detergent); 370,000 tested, 0.041% active; Potency, µM (top dose mostly 114 µM), for inactives: at the highest dose activity change, negative = inhibition, hits mostly inhibitors; P00811; AmpC hydrolysis of nitrocefin, absorbance 480 nm, 0.01% Triton;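 further: potency means the concentration at half of the fitted maximal effect; 0% = no-compound wells and -100% = no-enzyme wells; nearly all actives have a fitted effect of over 25% in size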
Target sequence (P00811 whole entry, looked up): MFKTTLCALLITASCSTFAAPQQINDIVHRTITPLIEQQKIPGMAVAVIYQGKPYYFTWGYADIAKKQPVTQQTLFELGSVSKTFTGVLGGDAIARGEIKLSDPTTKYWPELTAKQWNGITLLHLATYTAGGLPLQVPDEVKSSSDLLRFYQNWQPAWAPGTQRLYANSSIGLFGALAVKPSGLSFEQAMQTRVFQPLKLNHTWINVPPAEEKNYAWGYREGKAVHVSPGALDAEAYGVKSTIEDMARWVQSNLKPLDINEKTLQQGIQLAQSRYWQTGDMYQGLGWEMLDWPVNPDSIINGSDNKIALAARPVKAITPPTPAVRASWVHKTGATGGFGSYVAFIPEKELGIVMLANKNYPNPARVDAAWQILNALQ
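20 mM phosphate pH 7.0 + 0.01% (detergent screen) or 0.0001% Triton X-100; 5.3 nM AmpC reagent; cpd preinc 15 min RT; nitrocefin (800 uM stock) to start; A480 q20 s × 4 min; Activity was normalised to no-enzyme and no-compound control wells.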
AmpC no deterg – qHTS Inhibitors of AmpC Beta-Lactamase (assay without detergent). P00811. AmpC nitrocefin hydrolysis, absorbance 480 nm, 0.0001% Triton. Potency, µM (top dose mostly 57.1 µM), for the others: at the top dose activity change, negative = inhibition, most hits filed as inhibitors. 330,000 tested, 0.52% active;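 further: potency means the concentration at half of the fitted maximal effect; plate controls were no compound for no effect and no enzyme for full effect; nearly all actives have a fitted effect of over 20% in size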
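AmpC (5.3 nM in the dispensed reagent) in 20 mM phosphate pH 7.0 with 0.01% (detergent screen) or 0.0001% Triton X-100 was preincubated with compounds for 15 min at room temperature. Nitrocefin was then added from an 800 uM solution, and hydrolysis was followed at 480 nm.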
FMDV antiviral – High Throughput Screening for Foot and Mouth Disease Virus Antivirals | Potency, µM (highest dose often 57.9 µM), for the others: top-dose activity change, negative = inhibition, actives largely listed as inhibitors | 410,000 tested, 1.2% active | FMDV antiviral cell-based qHTS; calls by dose curve; tested in HEK293T cells; further: read-out not given here; potency means the concentration at half of the fitted maximal effect; nearly all actives have a fitted effect of over 45% in size
The depositor's hits bear a star; [ ] = remark or other dose. Unless noted, the call rests on the fitted dose curve; in most records, active means well fitted curve in the direction sought with a large enough effect; inconclusive means small, poorly fitted or top-dose-only effect, or another doubt; inactive means no such curve, though single readings can be large; an effect the other way counts as inactive or inconclusive. Unless noted, on the % scale 0 is the no-effect control and ±100 the full control effect.

Results for C[C@@H]1CN([C@@H](C)CO)C(=O)c2cc(NC(=O)c3ccccc3)ccc2O[C@@H](C)CCCCO[C@@H]1CN(C)Cc1ccc(C(F)(F)F)cc1 ?
HCMV inh: 2; FMDV antiviral: inconclusive

How did CCN(C(=O)c1cccs1)c1nnc(-c2ccncc2)s1 do in these assays?
HCMV inh: -65*; HCV inh: 0%; AmpC inh detg: 1%; AmpC no deterg: -2%; FMDV antiviral: 11%

Results for Cc1ccc(F)c(CNC(=O)C2(C)CCCN2C(=O)C(C)C)c1F (stereo unspecified) ?
HCMV inh: -10; FMDV antiviral: -12%

How did Oc1cccc(C(O)CNCc2ccc(-c3ccccc3)cc2)c1 (stereo unspecified) do in these assays?
HCMV inh: -62*; HCV inh: inconclusive; AmpC inh detg: -5%; AmpC no deterg: -20%; FMDV antiviral: -6%

What do the screens show for `O=C(NC(=S)Nc1cc(Cl)ccc1O)c1cccc(Br)c1`?
HCMV inh: inconclusive; HCV inh: 11µM*; AmpC inh detg: -9%; AmpC no deterg: -44%; FMDV antiviral: 43%

Results for Cc1ccc(NC(=O)c2cn(CCC#N)nc2-c2ccc3c(c2)OCCO3)c([N+](=O)[O-])c1 ?
HCMV inh: inconclusive; HCV inh: 0%; AmpC inh detg: -8%; AmpC no deterg: 61%; FMDV antiviral: -22%

Results for CC1=C(C(=O)Nc2ccc(C)cc2)C(c2ccco2)NC(=O)N1 (stereo unspecified) ?
HCMV inh: -8; HCV inh: 20%; AmpC inh detg: inconclusive; AmpC no deterg: -2%; FMDV antiviral: -21%

What do the screens show for `COc1ccc(S(=O)(=O)N2C[C@@H](O)COC[C@@H]3O[C@H](CC(=O)NCCCN4CCOCC4)CC[C@H]32)cc1`?
HCMV inh: -74*; FMDV antiviral: -9%

Results for COc1ccc2c(c1)OC[C@H]1[C@H]2N2C(=O)CN(Cc3ccc(F)cc3)C(=O)[C@@]2(C)[C@H]1c1ccccc1 ?
HCMV inh: -5; HCV inh: inconclusive; AmpC inh detg: -5%; AmpC no deterg: 37%; FMDV antiviral: inconclusive

What do the screens show for `COc1ccc2nc(N/C(N)=N/C(=S)Nc3ccccc3)nc(C)c2c1`?
HCMV inh: -31; HCV inh: 11µM*; AmpC inh detg: 6%; AmpC no deterg: -42%; FMDV antiviral: -20%

What do the screens show for `Cc1ccccc1-c1csc(C(O)(c2ccccc2)C(F)(F)F)n1` (stereo unspecified)?
HCMV inh: 3; FMDV antiviral: -16%

How did CN(C)N1C(=O)CC(C)(c2ccc([N+](=O)[O-])cc2)C1=O (stereo unspecified) do in these assays?
HCMV inh: -8; HCV inh: 6%; AmpC inh detg: -10%; AmpC no deterg: -8%; FMDV antiviral: -13%

Results for Cc1ccc(-c2nc3ccccc3c(=O)n2-c2cccc(C)n2)cc1 ?
HCMV inh: -85*; HCV inh: -10%; AmpC inh detg: -2%; AmpC no deterg: 58%; FMDV antiviral: 5%

Results for COC(=O)[C@@]12C[C@@H](CC(=O)NCCCCc3ccccc3)C(=O)N(Cc3ccc4c(c3)OCO4)C1=CCC(C)(C)C2 ?
HCMV inh: 38; FMDV antiviral: -11%

How did CCOC(=O)Nc1nnc(-c2cccc(OC)c2)s1 do in these assays?
HCMV inh: -66*; HCV inh: -3%; AmpC inh detg: 1%; AmpC no deterg: -2%; FMDV antiviral: 40%

Results for Nc1nonc1C(=O)NCCNCc1c(OCc2ccccc2F)ccc2ccccc12 ?
HCMV inh: 6; HCV inh: 14µM*; AmpC inh detg: -4%; AmpC no deterg: -17%; FMDV antiviral: inconclusive

What do the screens show for `CC(C)N=c1cc2n(-c3ccc(Cl)cc3)c3ccccc3nc-2cc1Nc1ccc(Cl)cc1`?
HCMV inh: -64*; HCV inh: -12%; FMDV antiviral: -14%

What do the screens show for `CCCCNc1ccc2c(c1)OC[C@H](C)NS2(=O)=O`?
HCMV inh: -3

What do the screens show for `CC[C@@]1(O)C(=O)OCc2c1cc1n(c2=O)Cc2cc3c(NC(=O)CN)cccc3nc2-1`?
HCMV inh: -98*; HCV inh: -17%; AmpC inh detg: 1%; AmpC no deterg: 80%; FMDV antiviral: -8%

Results for COc1ccccc1CNC(=O)CCc1c(C)c2cc3c(C)coc3cc2oc1=O ?
HCMV inh: 5; AmpC inh detg: 18%; FMDV antiviral: 13%

What do the screens show for `CCc1ccc(NC(=O)Cn2c(=O)n(CCCCC(=O)NCc3ccccc3Cl)c(=O)c3ccccc32)cc1`?
HCMV inh: 10; AmpC inh detg: 14%; FMDV antiviral: 0%

What do the screens show for `COc1ccc(NC(=O)c2cc3c(s2)CCC(C)C3)cc1S(=O)(=O)N1CCOCC1` (stereo unspecified)?
HCMV inh: -100*; HCV inh: inconclusive; AmpC inh detg: 5%; AmpC no deterg: 165%; FMDV antiviral: 28µM*

What do the screens show for `COc1ccc(-n2nnnc2C(CCc2ccccc2)N2CCC(n3c(=O)[nH]c4ccccc43)CC2)cc1` (stereo unspecified)?
HCMV inh: -95*; FMDV antiviral: 28µM*

How did O=C(NC1CC1)[C@@H]1C[C@H](Sc2nc3ccccc3[nH]2)CN1CC1CCCCC1 do in these assays?
FMDV antiviral: -9%

How did CN(C)C(=O)Oc1c(Cl)cc(Cl)c2ccccc12 do in these assays?
HCMV inh: -71*; HCV inh: -8%; AmpC inh detg: -10%; AmpC no deterg: 31%; FMDV antiviral: -22%

How did CC(C)n1nccc1NC(=O)COC(=O)c1ccc(NC(N)=O)cc1 do in these assays?
HCMV inh: -6; HCV inh: inconclusive; AmpC no deterg: -26%; FMDV antiviral: -2%

Results for COc1ccc(NC(=O)c2cc(-c3cc(C)c(C)cc3O)n[nH]2)c(OC)c1 ?
HCMV inh: -25; HCV inh: -7%; AmpC inh detg: -2%; AmpC no deterg: -34%; FMDV antiviral: -10%

How did CC(=O)N1c2ccc(S(=O)(=O)N3CCCCCC3)cc2CC1C(=O)NCc1cccc(C)c1 (stereo unspecified) do in these assays?
HCMV inh: 3; AmpC inh detg: 12%; FMDV antiviral: -15%

What do the screens show for `COc1ccc(-c2c(=O)n(OC)c3ccccc3[n+]2[O-])cc1OC`?
HCMV inh: inconclusive; HCV inh: -3%; AmpC inh detg: -6%; AmpC no deterg: -25%; FMDV antiviral: -17%

Results for O=C(O)CN1C(=O)/C(=C\c2ccccc2OCc2ccc(Cl)cc2Cl)SC1=S ?
HCMV inh: -32; HCV inh: 30%; AmpC inh detg: -4%; AmpC no deterg: -12%; FMDV antiviral: 25µM*
